For 40 sequences, PBM binding z-score results are on record in the supplement of paper PMC6555819.

The subject of the test is LXRb:RXRa (NR concentration 270 nM, RXRa partner concentration 90 nM). Nature of the test: PBM binding z-score (relative to random genomic background probes); higher = stronger binding; sequences stand for … in GC…GCGATTGACAGCGTAGAATGAAGG
The protocol: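 Protein-binding microarray (Agilent 4x180K custom design, double-stranded 60-nt probes: 5' GC cap, 34-nt variable region, 24-nt constant primer region; full probe sequence given). Purified or IVT nuclear receptor:RXRα heterodimers (3:1 NR:RXRα, mostly 270:90 nM) or homodimers were incubated for 1 h in PBS with 2% milk and no ligand, then detected with Alexa488 antibodies. Fluorescence from o1-orientation probes (~5 replicates averaged) was converted to z-scores against 500 random hg19 background probes. Variable regions are seed direct-repeat (DR0–DR5) sites, all their single-nucleotide variants and half-site ablations.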
Consider GCTAGTTGGTCAGTAAAATGTCACACACCGGTCG, for which the PBM binding z-score is -0.14. The figure for AGTCAAAGTTCAGGACGAGGTAACGTTAAGCACG is 1.77. Regarding AAAACAGGGTCATCGTAGGCCAGAGTACGCACAG, the PBM binding z-score is 4.8. The figure for ACTCGGAGGACAAAGGTCAGGGCTACGCCAGTGA is 3.29; for ATCGAAAGGTCTAAGGTGAGTATACCCACCCGAA it is 0.196; for CCTACTGGGCCACGAAAGGCCATTGATTCAGTGA it is -0.37. The figure for AGAATGAGGTCATTAAGATCAGGGAATTGCGGTC is 4.71; for CCAGACAGGTGAGAAGGTAACTCAGCCTCGATTA it is 0.609. The figure for TATCAAAGTTCAAAGGTAACGTAAGTATCCACAC is 4.98; for TCTTGTAGATCAACAGGAGGTTAATAAAGATCGA it is 1.49; for CTCGAAAGGTCGTGCTCAGATGAGTATACCAAAC it is 3.44. As for TCTGCTAGGTCAACGATGGTCAGTTAATCTGCTA, the PBM binding z-score is 1.72. The figure for GGAACGAGGTCAAAGTTGATAGCATCTGTCGACG is 5.45. In turn, TATACAAGGTCAAAGGCCAGAGTACGAATGTCGA gave a PBM binding z-score of 5.46. Under TACCCTAGGTCATTGGGCCAGTATAGTACGCATC stands 4.07; under CAAACTAGTTCAAGAGGTCAAAGTCCGCTTCCCG, 5.37; under AATACAGGGTCATCGTACGCCAGAGTACGCACAG, 4.92. Under AGTCAAACTTCAGGACGAGGTAACGTAAAGCACG stands -0.266; under CAAACTAGGTCACAAAAGGTCAAAGTCGAATGAC, 7.76; under CGTCTAAGGTCATAGGAGGTCAGTGAAGACAGAT, 6.9. Under AGTCAAAGTTGAGGACGAGGTAACGTAAAGCACG stands -0.0986; under ACTCGGTGGACAAAGGTCAGAGCTACGCCAGTGA, 2.99. Consider TCTCGGAGGACACTAAAGGTCAGAGCTCGACATC, for which the PBM binding z-score came to 3.73. The figure for CGAACTAGGTCGAGGACAGTGAATCTCCGCACGC is -0.262; for TGTCAACGTTCAAAGGTAACGTAAGTATCCACAC it is 0.759; for ATCGAAAGGTCGACGCGGTGAGTATACACCGTTT it is 2.25. Under CCTAGCAGGCCAATCTAGGTCACTCAAGGCTTGA stands 1.24; under CCTTACGGGTCAAGGTTATAGCCCGGGTGGTACG, 2.84. The figure for CAAACTAGGTCACGAGAGGTCAAAGTCGAATGAC is 7.33; for CCTACTGGGCCAAAGAGGTCATTGATGCCGATAA it is 3.65. In turn, TCTCGGAGGACACAAAGGTCAGAGCTTTCCAGAG returned a PBM binding z-score of 3.15.

In the case of CGAACTAGGTCATTGACAGGACAGTGGATAGTAA, the PBM binding z-score turned out to be 1.97. Sequence TAGCCTAGTTCATGCGGGCCAGTATAGTGTCGGC returned a PBM binding z-score of -0.398. As for TATACAGGGTCAAAGGCCAAAGTACGAATGTCGA, the PBM binding z-score amounted to 5.4.

For the sequence GCTTACAGGTCAAAGGTTATAGCATGAATAGAAT, the PBM binding z-score is 6.06. The figure for CCTTACGGGTCACGAGGTTGTAGCACGACGAGCG is 3.44. The figure for ATTTGTAGGTTACATCCGGGTCATTCAGGCTATG is 3.54. CCTCGGAGGACAGAAGGTCAAAGCTGTCCGCTTT showed a PBM binding z-score of 3.1. Sequence CGTCCAAGGTCAGCGGGTCAGTGAAAGCGACGTG showed a PBM binding z-score of 3.11. As for CGAACGAGGTCATTGACAGGACAGTGAATAGTAA, the PBM binding z-score is 5.01.
